Data from PubChem BioAssay AID651640 (Broad Institute, 2012).
Several values for one entry are separate records, joined by “and”; a condition that tells them apart may be missing. Equal entries are not always repeated. Among all 350,000 compounds or so, about 6,000 (1.7%) were called active. About 5% were inconclusive and are not listed. No stated cut-off is given here; in the data, active means CPE inhibition above about 20% (passing the limit was not always enough); inconclusive means no clear call, values can overlap the other calls; tested in BHK-21 cells. The list comes from a sample in which actives are over-represented; it also holds similar structures and randomly drawn compounds. Some compounds were tested as several samples or in several runs, with calls that do not always agree.

Assay: protection of cells from dengue 2 killing – plate reader, single concentration, primary screen (AID 651640);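 further: 0% = median of neutral control wells and 100% = median of positive control wells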
Settings: DENV2-infected cells, cytopathic effect rescue, at 9.99 µM, stronger effect = higher value

SMILES	CPE inhibition
CCCNC(=O)N1CC2(C1)CN(Cc1cccc(F)c1)[C@@H](CO)c1[nH]c3cc(OC)ccc3c12	136% (active)
O=C(C[C@@H]1C=C[C@@H](NC(=O)Nc2cccc(F)c2)[C@H](CO)O1)NCC1CCCCC1	8.16% (inactive)
C[C@@H]1CCCCO[C@H](CN(C)C(=O)NC2CCCCC2)[C@H](C)CN([C@@H](C)CO)C(=O)c2cc(NC(=O)Nc3ccc(F)cc3)ccc2O1	3.1% (inactive)
COc1ccc2c3c([nH]c2c1)[C@H](CO)N(C(=O)NC1CCCC1)CC31CN(C(=O)Nc2cccc(F)c2)C1	9.59% (inactive)
C[C@H]1CCCCO[C@H](CN(C)C(=O)CCC(F)(F)F)[C@@H](C)CN([C@@H](C)CO)C(=O)c2cc(NC(=O)Nc3ccc4c(c3)OCO4)ccc2O1	-12.5% (inactive)
CCCNC(=O)N1[C@@H]2CN(C)c3ccccc3[C@@H]2[C@@H]1CO	-0.141% (inactive)
C[C@@H]1CN([C@H](C)CO)C(=O)c2cccc(NC(=O)Nc3ccccc3)c2O[C@@H]1CN(C)C(=O)NC1CCCCC1	-11% (inactive)
COC(=O)C1=C(C)N(Cc2cccc(C(F)(F)F)c2)C(=NCc2ccccc2)NC1c1ccccc1C(F)(F)F (stereo unspecified)	-6.35% (inactive)
CN(C)CCCNC(=O)C[C@@H]1C=C[C@H](NC(=O)c2ccccc2F)[C@H](CO)O1	-4.33% (inactive)
Cc1cccc(Oc2c([N+](=O)[O-])c(=O)n(C)c3ccccc23)c1	-2.07% (inactive)
C[C@H]1CN([C@@H](C)CO)C(=O)c2cccc(NC(=O)NC3CCCCC3)c2O[C@H]1CN(C)CC1CCCCC1	30.3% (active)
COCC(=O)Nc1ccc2c(c1)[C@H]1C[C@H](CC(=O)OC)O[C@@H](CO)[C@H]1O2	-10.3% (inactive)
C[C@H]1CN([C@@H](C)CO)S(=O)(=O)c2ccc(C3=CCCC3)cc2O[C@H]1CN(C)C(=O)Nc1ccc2c(c1)OCO2	-1.69% (inactive)
COc1ccc(S(=O)(=O)N(C)C[C@@H]2OCCCC[C@H](C)Oc3ccc(NC(=O)NC4CCCCC4)cc3C(=O)N([C@H](C)CO)C[C@H]2C)cc1	-9.88% (inactive)
O=C(c1cnc(Cl)c(Cl)c1)N1CCN(S(=O)(=O)c2ccc(F)cc2)CC1	1.53% (inactive)
C[C@@H]1CN([C@H](C)CO)C(=O)c2cc(C#Cc3cccnc3)cnc2O[C@@H]1CN(C)Cc1ccc(F)cc1	-0.76% (inactive)
O=C(N[C@H]1CC[C@@H](CCNS(=O)(=O)c2ccc(Cl)cc2)O[C@H]1CO)c1cccc(F)c1	-5.79% (inactive)
C[C@@H]1CN([C@@H](C)CO)C(=O)c2cc(NC(=O)Cc3ccccc3)ccc2O[C@@H]1CN(C)Cc1ccc(Oc2ccccc2)cc1	-2.18% (inactive)
O=S(=O)(Cc1ccccc1)N1CCCCN2[C@@H](CO)[C@@H](c3ccc(-c4ccc(F)cc4)cc3)[C@@H]2C1	-23% (inactive)
COC(=O)CN1C(=O)[C@H]2[C@@H](/C=C/c3ccccc3)N3C(=O)CN(CC4CC4)C(=O)[C@@]3(Cc3ccccc3)[C@H]2C1=O	51% (active)
Cc1noc(C)c1S(=O)(=O)N(C)C[C@@H]1OCCCC[C@H](C)Oc2ccc(NC(=O)Nc3ccc4c(c3)OCO4)cc2C(=O)N([C@H](C)CO)C[C@H]1C	27.1% (active)
C[C@H]1CN([C@@H](C)CO)S(=O)(=O)c2ccc(C#Cc3ccccc3)cc2O[C@@H]1CN(C)C(=O)C1CC1	19.8% (inactive)
Cc1noc(C)c1NC(=O)Nc1ccc2c(c1)C(=O)N([C@@H](C)CO)C[C@H](C)[C@H](CN(C)Cc1ccc(-c3ccccc3)cc1)O2	-1.16% (inactive)
COc1cc(F)c(C2=CC(=O)CC(C)(C)C2)cc1F	26.9% (active)

SMILES	CPE inhibition
Cc1cccc(-c2ccc([C@@H]3[C@@H](CO)N4CCCCN(S(=O)(=O)c5cccs5)C[C@H]34)cc2)c1	32.7% (active)
O=C(C1CCCCC1)N1[C@H](CO)[C@@H](c2ccccc2)C12CN(Cc1cccc(Cl)c1)C2	27.1% (active)
C[C@@H]1CN([C@H](C)CO)C(=O)c2cc(NS(=O)(=O)c3cccs3)ccc2O[C@@H](C)CCCCO[C@@H]1CN(C)S(=O)(=O)c1ccc(Cl)cc1	22.8% (active)
C[C@@H]1CN([C@@H](C)CO)C(=O)c2c(c3ccccc3n2C)-c2ccccc2CO[C@H]1CN(C)Cc1cccc(C(=O)O)c1	8.1% (inactive)
COc1ccc(/C=C/C(=O)OCC(=O)NCc2cccs2)cc1OC	-0.984% (inactive)
COc1ccccc1CC1(C)C(=O)Nc2ccc(OC(F)(F)F)cc21 (stereo unspecified)	0.818% (inactive)
COc1ccc(C#Cc2cccc(-c3nc(C(=O)O)cc4c3[C@@H](CCO)N(S(=O)C(C)(C)C)C4)c2)cc1OC (stereo partly specified)	0.722% (inactive)
Cc1ccc(C2Nc3ccccc3C(=O)N2CCN2CCNC2=O)cc1 (stereo unspecified)	-0.485% (inactive)
CCOC(=O)/C=C/c1ccc(C(F)(F)F)cc1S(=O)(=O)NC(C)(C)C	23.6% (active)
C[C@@H]1CCCCO[C@@H](CN(C)C(=O)Cc2ccccc2)[C@H](C)CN([C@@H](C)CO)C(=O)c2cc(NC(=O)Nc3ccc4c(c3)OCO4)ccc2O1	-20.6% (inactive)
CCCC#Cc1ccc([C@@H]2[C@@H](CO)N3C(=O)CN(C(=O)c4ccncc4)C[C@@H]23)cc1	0.156% (inactive)
Cc1noc(C)c1NC(=O)N(C)C[C@@H]1Oc2c(NC(=O)C3CCCCC3)cccc2C(=O)N([C@H](C)CO)C[C@@H]1C	-0.956% (inactive)
CC(=O)NC(Cc1c[nH]c2ccccc12)C(=O)NCCc1ccccc1 (stereo unspecified)	-3% (inactive)
C[C@@H](NC(=O)C[C@@H]1C[C@@H]2c3cc(NC(=O)c4cccnc4)ccc3O[C@@H]2[C@H](CO)O1)c1ccccc1	-1.39% (inactive)
N#Cc1cccc(-c2ccc([C@H]3[C@@H](CO)N[C@@H]3CNC(=O)C3CCC3)cc2)c1	-1.99% (inactive)
CC(=O)N(C)C[C@@H]1Oc2ncc(C#Cc3ccc(F)cc3)cc2C(=O)N([C@H](C)CO)C[C@@H]1C	28.5% (active)
CO[C@@H]1CN(C)C(=O)c2cc(NS(=O)(=O)c3ccc(Cl)cc3)ccc2OC[C@H](C)NC[C@@H]1C	-4.08% (inactive)
CO[C@@H]1CN(C)C(=O)c2ccc(NC(=O)Nc3ccccc3)cc2OC[C@@H](C)N(C(=O)Nc2c(C)noc2C)C[C@@H]1C	-2.63% (inactive)
CC(C)CC#Cc1ccc([C@H]2[C@H]3CN(C(=O)CN4CCOCC4)CC(=O)N3[C@H]2CO)cc1	-1.35% (inactive)
C[C@H](CO)N1C[C@H](C)[C@@H](CN(C)C(=O)c2cnccn2)Oc2ncc(Br)cc2C1=O	17.4% (inactive) and 62.5% (active)
COc1ccc(NC(=S)Nc2ccc(S(N)(=O)=O)cc2)c(C)c1	5.31% (inactive)
COC(=O)[C@]12CCCCC=C1N(Cc1ccc(Cl)cc1Cl)C(=O)[C@H](CC(=O)NCc1cccc3ccccc13)C2	-2.75% (inactive)
CCCN1[C@H](C(=O)N2CCCCC2)[C@@H](CO)[C@@H]2Cn3c(ccc(-c4ccccc4F)c3=O)[C@@H]21	0.279% (inactive)
C[C@@H]1CCCCO[C@@H](CN(C)Cc2ccc3c(c2)OCO3)[C@@H](C)CN([C@@H](C)CO)C(=O)c2cc(NC(=O)Nc3ccccc3)ccc2O1	-0.739% (inactive)

SMILES	CPE inhibition
Cc1ccc(S(=O)(=O)Nc2ccc3c(c2)C(=O)N([C@@H](C)CO)C[C@@H](C)[C@H](CN(C)Cc2ccc4c(c2)OCO4)OCCCC[C@@H](C)O3)cc1	-8.37% (inactive)
O=C(C[C@@H]1CC[C@@H]2[C@H](COC[C@@H](O)CN2S(=O)(=O)c2ccccc2)O1)NCC1CCCCC1	-12.1% (inactive)
O=C(C[C@H]1CC[C@@H](NC(=O)Nc2ccc(F)cc2)[C@H](CO)O1)NCc1cccc(F)c1	1.45% (inactive)
CO[C@@H]1CN(C)C(=O)c2cc(NC(=O)c3ccccc3)ccc2OC[C@H](C)N(C(=O)CN(C)C)C[C@H]1C	-4.5% (inactive)
NC(=O)C1CCN(C(=O)COc2ccc3c4c(c(=O)oc3c2)CCC4)CC1	68.3% (active)
Cc1cc(C(=O)CCC(=O)NNC(=O)c2ccccc2O)c(C)s1	-2.6% (inactive)
Cc1noc(C)c1S(=O)(=O)N(C)C[C@@H]1OCCCC[C@@H](C)Oc2ccc(NS(=O)(=O)c3ccccc3)cc2C(=O)N([C@H](C)CO)C[C@@H]1C	-8.98% (inactive)
COc1ccccc1S(=O)(=O)N[C@H]1CC[C@@H](CC(=O)NCc2cc(F)cc(F)c2)O[C@H]1CO	-1.83% (inactive)
CN(C)C(=O)C[C@@H]1C=C[C@H](NC(=O)Nc2cccc(F)c2)[C@H](CO)O1	-10% (inactive)
C[C@H]1CCCCO[C@@H](CN(C)Cc2ccc3c(c2)OCO3)[C@@H](C)CN([C@@H](C)CO)C(=O)c2cc(NC(=O)Nc3ccc(F)cc3)ccc2O1	23% (active)
CCS(=O)(=O)N1CC2(CN(C(=O)c3ccc(F)cc3)[C@@H](CO)c3c2c2ccc(OC)cc2n3C)C1	-7% (inactive)
COc1ccccc1C(=O)NCCC(=O)NCC(c1ccco1)N1CCCCC1 (stereo unspecified)	-2.74% (inactive)
CCCCCCSc1ccc(-c2nc3ccc(Cl)cn3c2NCc2ccccc2)cc1	3.27% (inactive)
O=C(C1CCCC1)N1[C@H](CO)[C@@H](c2ccccc2)C12CN(CCC(F)(F)F)C2	-3.05% (inactive)
CC1(C(=O)NCc2ccco2)Cc2c(-c3ccc4c(c3)OCO4)ccnc2O1 (stereo unspecified)	7.65% (inactive)
COc1ccc(S(=O)(=O)N[C@H]2C=C[C@@H](CC(=O)O)O[C@@H]2CO)cc1	-1.75% (inactive)
CCNC(=O)C[C@@H]1CC[C@@H]2[C@H](COc3ccc(NC(=O)Nc4cccc(C)c4)cc3C(=O)N2C)O1	-13.2% (inactive)
COc1ccccc1CNC(=O)C[C@@H]1C[C@@H]2c3cc(NC(=O)C4CCOCC4)ccc3O[C@@H]2[C@@H](CO)O1	2.24% (inactive)
C[C@]1(C(=O)NCCc2c[nH]c3ccccc23)C=C[C@@H](Cc2ccccc2)N1C(=O)c1ccccc1	40.2% (active)
Cc1noc(C)c1S(=O)(=O)Nc1ccc2c(c1)C(=O)N([C@@H](C)CO)C[C@H](C)[C@H](CN(C)C(=O)Nc1ccc(C(F)(F)F)cc1)O2	-2.38% (inactive)
COc1ccc(NC(=O)N(C)C[C@H]2OCCCC[C@H](C)Oc3ccc(NS(=O)(=O)c4ccc(Cl)cc4)cc3C(=O)N([C@@H](C)CO)C[C@H]2C)cc1	12.8% (inactive)
CNC(=O)C[C@@H]1CC[C@@H]2[C@@H](COc3ccc(NC(=O)Cc4cccs4)cc3C(=O)N2C)O1	-1.22% (inactive)
C[C@H]1CN([C@@H](C)CO)C(=O)c2cc(/C=C/c3ccccc3)cnc2O[C@H]1CN(C)Cc1cccc(C(=O)O)c1	-8.76% (inactive)
